Compound activity: PubChem BioAssay, National Center for Advancing Translational Sciences (NCATS)
Most compounds without a hit are left out; they make up all but 11% or so of the library.
G9a block – inhibitors of human histone lysine methyltransferase G9a. 350,000 tested, 8.8% active. Potency, µM (titrated, usually from 102 µM), usual class: inhibitors. G9a H3K9 monomethylation, AlphaScreen, 2 h. AID 504332. Q96KQ7; further: nearly all actives have a fitted effect of over 75% in size
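Signal arises when biotinylated H3K9 peptide, once monomethylated, bridges streptavidin donor and antibody-captured acceptor beads. Enzyme at 20 nM was preincubated 15 min with test compounds; peptide 500 nM and SAM 20 uM then reacted for 2 h.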
BAZ2B inh – blocks human BAZ2B. Potency, µM (series often up to 114 µM), actives largely listed as inhibitors. 360,000 tested, 4.4% active. Q9UIF8. AID 504333. AlphaScreen BAZ2B-H3K14Ac peptide displacement; further: nearly all actives have a fitted effect of over 60% in size
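BAZ2B 50 nM plus b-H3(5-23)K14Ac 50 nM, PBS pH 7.4/0.01% Tween-20, 30 min RT; compound added (max 110 uM), 30 min RT; streptavidin donor/Ni-chelate acceptor beads 10 ug/mL final, 20 min dark; AlphaScreen read.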
HP1b chromo inh – inhibitors of HP1-beta chromodomain binding to methylated histone tails | P83916 | 390,000 tested, 0.56% active | AID 540317 | AlphaScreen HP1-beta / biotin-H3K9me3 peptide binding | Potency, µM (highest dose often 114 µM), usual class: inhibitors; further: nearly all actives have a fitted effect of over 70% in size
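AlphaScreen: HP1-beta (50 nM) preformed 30 min with biotin-H3(1-18)K9me3 peptide (50 nM) in PBS pH 7.4, 0.01% Tween-20. Compound added for 30 min at RT, then streptavidin donor/nickel chelate acceptor beads (10 ug/mL) for 30 min.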
L3MBTL1 block – L3MBTL1 (human) inhibition. Q9Y468. AlphaScreen L3MBTL1–H3K9me1 peptide binding. Potency, µM (highest dose often 57.1 µM), most hits filed as inhibitors. 230,000 tested, 0.66% active; further: nearly all actives have a fitted effect of over 60% in size
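AlphaScreen proximity signal between nickel-chelate acceptor and streptavidin donor beads (final 10 ug/mL) reports binding of 50 nM L3MBTL1 to 75 nM biotin-H3 K9me1 peptide; complex incubated with compounds 30 min at room temperature; cefsulodin titration as control.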
JMJD2A Tudor inh – blocks the human JMJD2A Tudor domain; Potency, µM (doses to about 114 µM), most hits filed as inhibitors; AID 504339; AlphaScreen JMJD2A-Tudor / H3K4me3 peptide binding; O75164; 390,000 tested, 4.4% active; further: nearly all actives have a fitted effect of over 50% in size
Hits are given with their value; [ ] = remark or other dose. The call rests on the fitted dose curve; in most records, active means well fitted inhibition curve with a large enough effect; inconclusive means small, poorly fitted or top-dose-only effect; inactive means no such curve, though single readings can be large or run the other way.

How did O=[N+]([O-])c1cc(S(=O)(=O)C(F)(F)F)ccc1Sc1nc2ccccc2[nH]1 do in these assays?
G9a block: inconclusive; BAZ2B inh: inconclusive; HP1b chromo inh: inactive; JMJD2A Tudor inh: inconclusive

Results for C[C@@H](NC(=O)c1cc2c([nH]c3ccccc32)c(-c2ccccc2)n1)C(=O)O ?
G9a block: inactive; BAZ2B inh: inconclusive; HP1b chromo inh: inactive; JMJD2A Tudor inh: inactive

What do the screens show for `CCCC(=O)NC(c1ccccc1OC)c1ccc2cccnc2c1O` (stereo unspecified)?
G9a block: inactive; BAZ2B inh: 25µM; HP1b chromo inh: inactive; L3MBTL1 block: inconclusive; JMJD2A Tudor inh: 56µM

What do the screens show for `CCOC(=O)c1c(-c2ccc(-c3ccccc3)cc2)csc1NC(=O)CCN1CCOCC1`?
G9a block: inconclusive; BAZ2B inh: inactive; HP1b chromo inh: inactive; L3MBTL1 block: inactive; JMJD2A Tudor inh: inconclusive

How did O=C(Nc1nnc(C2=COCCO2)o1)c1cccc(C(F)(F)F)c1 do in these assays?
G9a block: inactive; BAZ2B inh: inconclusive; HP1b chromo inh: inactive; JMJD2A Tudor inh: inactive

Results for CC(OCC(O)CNCC1COc2ccccc2O1)c1ccc(Cl)cc1 (stereo unspecified) ?
G9a block: 10µM; BAZ2B inh: 79.4µM; HP1b chromo inh: inconclusive; L3MBTL1 block: inactive; JMJD2A Tudor inh: 2.24µM

How did COc1ccccc1S(=O)(=O)Cc1ccc(C(=O)NCc2ccc(Cl)cc2)o1 do in these assays?
G9a block: inactive; BAZ2B inh: inactive; HP1b chromo inh: inactive; JMJD2A Tudor inh: inactive

Results for COc1ccc(C(=O)/C=C/c2cc(OC)c(O)c(OC)c2)c(F)c1 ?
G9a block: 8.9µM; BAZ2B inh: inconclusive; HP1b chromo inh: inactive; L3MBTL1 block: inactive; JMJD2A Tudor inh: inactive

What do the screens show for `Cc1ccc(NC(=O)CSc2nnc(C)c(=O)n2N)c(C)c1`?
G9a block: 1.78µM; BAZ2B inh: 50.1µM; HP1b chromo inh: inactive; L3MBTL1 block: inconclusive; JMJD2A Tudor inh: inactive

How did COc1ccc2oc(=O)cc(CN3CCN(C(=O)c4ccccc4F)CC3)c2c1 do in these assays?
G9a block: inactive; BAZ2B inh: inactive; HP1b chromo inh: inconclusive; JMJD2A Tudor inh: inactive

How did COc1ccccc1N1CCN(CCCNC(=O)C2CCCN(c3ncnc4c3nc3n4CCCCC3)C2)CC1 (stereo unspecified) do in these assays?
G9a block: inactive; BAZ2B inh: inconclusive; HP1b chromo inh: inactive; JMJD2A Tudor inh: inactive

What do the screens show for `Cc1cccc(-c2sc(Nc3ccccc3)n[n+]2-c2ccccc2)c1`?
G9a block: inactive[2.33 µM]; BAZ2B inh: 50.1µM; HP1b chromo inh: inactive; L3MBTL1 block: inactive; JMJD2A Tudor inh: 79.4µM

How did O=C(N=Nc1c(O)[nH]c2ccccc12)c1cccc(S(=O)(=O)Nc2ccccc2Cl)c1 do in these assays?
G9a block: inactive; BAZ2B inh: inconclusive; HP1b chromo inh: inactive; L3MBTL1 block: inactive; JMJD2A Tudor inh: 28.2µM

Results for COc1ccc(N(C)S(=O)(=O)c2cccc(C(=O)N3CCN(c4ccccc4)CC3)c2)cc1 ?
G9a block: inconclusive; BAZ2B inh: inactive; HP1b chromo inh: inactive; L3MBTL1 block: inactive; JMJD2A Tudor inh: inactive

Results for COC(=O)C1=C[C@@H](C(=O)OC)C2C3=C(C(=O)[C@]2(CC(C)C)NC(=O)c2ccccc2)[C@H](C)n2c(=O)n(-c4ccccc4)c(=O)n2[C@@H]3C1 (stereo partly specified) ?
HP1b chromo inh: inactive; JMJD2A Tudor inh: inactive

Results for Cc1cn2c(=O)cc(COc3ccc(NC(=O)c4ccc(C(C)(C)C)cc4)cc3)nc2s1 ?
G9a block: inactive; BAZ2B inh: inactive; HP1b chromo inh: inactive; JMJD2A Tudor inh: inactive

What do the screens show for `CC(=O)C1=C(O)C=C(c2ccco2)CC1c1ccco1` (stereo unspecified)?
G9a block: inconclusive; BAZ2B inh: 56µM; HP1b chromo inh: inactive; L3MBTL1 block: inactive; JMJD2A Tudor inh: inactive

What do the screens show for `Cc1ccc(-n2nc(C)c3c2NC2=C(C(=O)CC(C)(C)C2)C3c2ccccc2OCC(=O)O)cc1` (stereo unspecified)?
G9a block: inconclusive; HP1b chromo inh: inactive; L3MBTL1 block: inactive; JMJD2A Tudor inh: 56µM

How did Cc1sc2nc(CSc3ncn[nH]3)[nH]c(=O)c2c1C do in these assays?
G9a block: inactive; HP1b chromo inh: inactive; L3MBTL1 block: inactive; JMJD2A Tudor inh: inactive

Results for Cc1ccc(CC(=O)Nc2ccc(F)c([N+](=O)[O-])c2)cc1C ?
G9a block: inactive; BAZ2B inh: inconclusive; HP1b chromo inh: inactive; L3MBTL1 block: inactive; JMJD2A Tudor inh: inactive

What do the screens show for `CCOC(=O)N1CCN(C(=O)COC(=O)C2CCN(S(=O)(=O)c3c(Cl)cccc3Cl)CC2)CC1`?
G9a block: 50µM; BAZ2B inh: inactive; HP1b chromo inh: inactive; L3MBTL1 block: inactive; JMJD2A Tudor inh: inactive

Results for CCc1ccc(C(=O)N2CCC(c3nc(-c4ccc(S(=O)(=O)N5CCCC5)cc4)no3)CC2)cc1 ?
G9a block: inactive; BAZ2B inh: inactive; HP1b chromo inh: inactive; JMJD2A Tudor inh: inactive

How did CC(C)(C)Nc1c2ccccc2nc2ccccc12 do in these assays?
G9a block: inactive[2.33 µM]; BAZ2B inh: inactive; HP1b chromo inh: inactive; JMJD2A Tudor inh: inactive

What do the screens show for `Cc1ccc(NC(=S)NN2CCN(C)CC2)c(C)c1`?
G9a block: inactive; BAZ2B inh: inactive; HP1b chromo inh: inactive; L3MBTL1 block: inactive; JMJD2A Tudor inh: inactive

How did CC1CCCN(C(=O)C2CCN(Cc3ccc4c(c3)OCO4)CC2)C1 (stereo unspecified) do in these assays?
G9a block: 50.1µM; BAZ2B inh: inactive; HP1b chromo inh: inactive; JMJD2A Tudor inh: 2.24µM

What do the screens show for `COc1ccc(C(=O)/C(=C\c2ccco2)N2C=CC=CC2=C(C#N)C#N)cc1`?
G9a block: inactive[2.33 µM]; BAZ2B inh: inactive; HP1b chromo inh: inactive; L3MBTL1 block: inactive; JMJD2A Tudor inh: inactive

How did CN(c1ccccc1)S(=O)(=O)c1ccc(C(=O)OCC(=O)NCc2ccco2)cc1 do in these assays?
G9a block: inconclusive; BAZ2B inh: inconclusive; HP1b chromo inh: inactive; JMJD2A Tudor inh: inconclusive

How did COc1ccc(N2CCN(CC(O)COc3cc(C)cc(C)c3)CC2)cc1 (stereo unspecified) do in these assays?
G9a block: 40µM; BAZ2B inh: 40µM; HP1b chromo inh: inactive; JMJD2A Tudor inh: inconclusive

How did CC1CC(C)CN(CCOc2ccc(Cl)cc2Cl)C1 (stereo unspecified) do in these assays?
G9a block: inconclusive; BAZ2B inh: 56µM; HP1b chromo inh: inconclusive; JMJD2A Tudor inh: 2.8µM

How did CCOc1cc2[nH]c(=S)n(Cc3ccc(C(=O)NCCN(CC)CC)cc3)c(=O)c2cc1OCC do in these assays?
G9a block: 35.5µM; BAZ2B inh: inactive; HP1b chromo inh: inactive; JMJD2A Tudor inh: inconclusive

How did COc1ccc(/C=C/C(=O)OCc2cc(=O)n3c(n2)sc2ccccc23)cc1 do in these assays?
G9a block: inactive; BAZ2B inh: inactive; HP1b chromo inh: inactive; L3MBTL1 block: inactive; JMJD2A Tudor inh: inactive

Results for COc1ccc(C(=O)NNC(=S)NC(=O)c2cccc([N+](=O)[O-])c2)cc1 ?
HP1b chromo inh: inactive; JMJD2A Tudor inh: inactive

What do the screens show for `CSc1ccccc1NC(=O)c1noc2c1CCC2`?
G9a block: 14.1µM; BAZ2B inh: 39.8µM; HP1b chromo inh: 50.1µM; L3MBTL1 block: 14.1µM; JMJD2A Tudor inh: 50.1µM

What do the screens show for `CC1CCCN(CCOCCSc2ccccc2)C1` (stereo unspecified)?
G9a block: 10µM; BAZ2B inh: inactive; HP1b chromo inh: inconclusive; L3MBTL1 block: inactive; JMJD2A Tudor inh: 2.51µM
